Experiment in all cases: NCI-60 one-dose screen, 48 h (100 = growth as untreated, 0 = no growth, -100 = all killed)
What all share (settings): 10 µM unless noted

The test system of assay [1] is DU-145 prostate.
The subject of assay [2] is K-562 leukemia.
Assay [3] relates to MALME-3M melanoma.
Assay [4] deals with MDA-MB-231 breast.
The subject of assay [5] is RXF 393 renal.
The test system of assay [6] is SF-268 CNS.
For assay [7], the system named is SF-539 CNS.
In assay [8] the test system is UACC-257 melanoma.
In assay [9] the test system is M14 melanoma.
Assay [10] has as its system HCT-15 colon.
For assay [11], the system named is HT29 colon.
The test system of assay [12] is SNB-75 CNS.
Assay [13] deals with SNB-19 CNS.
In assay [14] the test system is U251 CNS.
In assay [15] the test system is PC-3 prostate.
In assay [16] the test system is SK-MEL-5 melanoma.
For assay [17], the system named is UACC-62 melanoma.
For assay [18], the system named is LOX IMVI melanoma.
Assay [19] deals with SK-MEL-28 melanoma.

Each structure is given as a SMILES string. Compounds without any hit were thinned out: in the full panel of roughly 83,000, 20% have a hit.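 For each line, cells grew in 96-well plates with the test compound present at a single concentration for 48 hours.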 A number with no mark means an inactive call. Activity calls are given as the source filed them. How the source made its calls: active means growth percent below 10; inactive means the rest.

In PubChem BioAssay (NCI) one finds growth data, which are given here for 15 molecules.

Turning to `Cc1ccc(N2C3c4ccccc4N(S(=O)(=O)c4ccc(C)cc4)C2c2ccccc2N3S(=O)(=O)c2ccc(C)cc2)cc1`, the growth in [1] is 104%; in assay [2] it was 90.4%; in assay [3] it was 97.9%; in assay [4] it was 94.3%; in assay [5] it was 121%; in [6] it was 107%. The growth in assay [7] is 95.4%; in [8], 102%; in assay [9], 110%; in assay [10], 94.9%; in [11], 101%; in [12] it was 89.5%. Moreover, the growth was 111% in assay [13]; 91.8% in [14]; 90.4% in assay [15]; 103% in assay [16]; 99.6% in [17]; 98.7% in [18]. For the same molecule, the growth in assay [19] is 99.3%.

With `CN1CCN(Cc2ccc(NC(=O)c3cncc(C#Cc4ncc5ccccn45)c3)cc2C(F)(F)F)CC1`, the growth was -4.29% (active) in [1]; 3.35% (active) in [2]; -21.4% (active) in assay [3]; 15.4% in [4]; -10.1% (active) in assay [5]; 15.4% in assay [6]. In addition, the growth in [7] was -79.6% (active); in assay [8], 7.63% (active); in [9], 5.5% (active); in [10] it was 19.2%; in [11], 5.13% (active); in assay [12] it was 34.3%. The growth in assay [13] was 39%; in [14], -27.7% (active); in assay [15] it was 21.9%; in [16], 52.3%; in assay [17], 51.7%; in assay [18] it was 25.7%. For the same molecule, the growth in assay [19] is 8.57% (active).

With `Brc1ccccc1Cn1c(-c2cncs2)nc2ccccc21`, the growth in assay [1] was 98.4%; in assay [2], 74.6%; in assay [3], 98%; in [4], 71.2%; in assay [5], 97.6%; in assay [6], 92.1%. Also, the growth was 88.5% in assay [7]; 96% in assay [8]; 92.9% in assay [9]; 82.8% in assay [10]; 80.7% in assay [11]; 53% in assay [12]. For the same molecule, the growth was 84.6% in assay [13]; 84.8% in assay [14]; 57.2% in assay [15]; 76.2% in assay [16]; 70.1% in [17]; 75.8% in assay [18]. Besides, in assay [19], the growth was 104%.

Turning to `OC(c1cc2c(Cl)cc(Cl)cc2c2cc(C(F)(F)F)ccc12)C1CCCCN1` (stereo not given), the growth is -94.5% (active) in assay [1]; -75.5% (active) in assay [2]; -44% (active) in [3]; -73% (active) in assay [4]; -90.9% (active) in assay [5]; -82.9% (active) in assay [6]. Further, the growth in [7] was -81.5% (active); in [8] it was -67.1% (active); in [9], -82.3% (active); in assay [10], -66.8% (active); in assay [11] it was -80.5% (active); in [12] it was -91% (active). In addition, the growth in [13] was -72.8% (active); in [14] it was -93% (active); in assay [15], -84% (active); in assay [16], 8.25% (active); in [17], -72.4% (active); in assay [18], -66.2% (active). Moreover, in assay [19], the growth was -75.4% (active).

As to `COc1ccc(-c2[nH]nc(N)c2-c2cc(OC)c(OC)c(OC)c2)cc1`, the growth was 2.62% (active) in assay [1]; -15.6% (active) in assay [2]; 25.8% in assay [3]; -10.6% (active) in [4]; 20% in [5]; 15.1% in assay [6]. Besides, the growth is -13.1% (active) in assay [7]; 58.1% in [8]; -5.11% (active) in assay [9]; 10.1% in [10]; -2.71% (active) in assay [11]; 54.9% in assay [12]. Besides, the growth was 48.8% in [13]; 6% (active) in [14]; 6.31% (active) in assay [15]; -16.5% (active) in [16]; 23.8% in [17]; 12.1% in assay [18]. In addition, in [19], the growth was 47.8%.

For `CC(C)OC(=O)c1ccc([N+](=O)[O-])cc1`, the growth is 116% in assay [1]; 117% in [2]; 131% in assay [3]; 102% in assay [4]; 116% in assay [5]; 119% in assay [6]. The growth in assay [7] is 112%; in [8], 101%; in assay [9] it was 108%; in assay [10] it was 107%; in [11], 102%; in assay [12] it was 111%. For the same molecule, the growth in [13] is 109%; in assay [14], 106%; in assay [15], 102%; in [16] it was 106%; in assay [17], 100%; in [18], 98%. Further, the growth in assay [19] was 110%.

`CC(C)COC(=O)NC(C)(C)C`: the growth in assay [1] was 115%; in assay [2] it was 92.8%; in assay [3] it was 107%; in [4] it was 119%; in [5], 113%; in [6] it was 109%. For the same molecule, the growth in assay [7] was 101%; in [8] it was 102%; in assay [9] it was 104%; in assay [10], 98%; in assay [11], 93%; in assay [12], 86.7%. The growth in [13] is 111%; in assay [14] it was 107%; in assay [15], 102%; in assay [16], 109%; in assay [17], 107%; in assay [18], 103%. Also, in assay [19], the growth was 113%.

For `COc1cc(NC(C)CCCN)c2ncccc2c1Sc1ccc(Cl)cc1` (stereo not given), the growth was 76.3% in [1]; -33.2% (active) in assay [2]; 82.4% in assay [3]; 36% in assay [4]; 57.9% in [5]; 70.5% in [6]. The growth in [7] is 75.9%; in assay [8] it was 65.1%; in [9] it was 27.5%; in assay [10] it was 39.3%; in assay [11] it was -46.4% (active); in assay [12], 48.7%. For the same molecule, the growth in [13] was 78.3%; in [14], 39.3%; in [15], 47.1%; in assay [16], 67.3%; in assay [17], 81.2%; in assay [18], -62.4% (active). In addition, the growth in assay [19] is 93.3%.

On to `C#CC[C@@H]1C[C@]2(C)[C@H]3CC[C@@H]4[C@H]5C(C(=C)C)CC[C@]5(C(=O)NCCN(CCN)CCN)CC[C@@]4(C)[C@]3(C)CC[C@H]2C(C)(C)[C@H]1OC(C)=O` (stereo not given in full), for which the growth in assay [1] is 95.1%; in assay [2], 2.56% (active); in assay [3], 85.7%; in [4], 33%; in assay [5] it was -66.1% (active); in assay [6] it was 87.6%. The growth was 95.2% in assay [7]; 109% in [8]; 91.3% in [9]; -52.9% (active) in assay [10]; 46.8% in assay [11]; 103% in [12]. For the same molecule, the growth is 69.8% in assay [13]; -28.4% (active) in [14]; 79.9% in [15]; 96.5% in [16]; 103% in assay [17]; 65.5% in assay [18]. The growth in assay [19] is 105%.

In the case of `COc1ccc(C(=O)c2c(N)nc3n2CCCC3)cc1OC`, the growth was 107% in assay [1]; 90.6% in [2]; 99.9% in assay [3]; 115% in assay [4]; 111% in assay [5]; 106% in [6]. For the same molecule, the growth in assay [7] is 102%; in [8] it was 100%; in assay [9], 103%; in assay [10], 98.4%; in [11] it was 94.7%; in assay [12], 85.1%. Further, the growth is 110% in assay [13]; 98.5% in assay [14]; 101% in assay [15]; 100% in assay [16]; 109% in assay [17]; 97% in assay [18]. Moreover, the growth in assay [19] is 108%.

`COc1cccc(/C=N/N=C(N)N)c1`: the growth in assay [1] was 102%; in [2], 94.5%; in [3], 111%; in assay [4], 91.4%; in [5], 106%; in assay [6], 101%. The growth in assay [7] was 84.5%; in assay [8] it was 97.1%; in assay [9], 93.8%; in assay [10], 100%; in [11], 100%; in [12], 89.9%. In addition, the growth is 101% in assay [13]; 103% in assay [14]; 97.2% in assay [15]; 98.1% in assay [16]; 81.8% in assay [17]; 106% in assay [18]. Moreover, the growth in assay [19] was 106%.

On to `O=C(Nc1cnc(C(F)(F)F)cn1)c1cc(Cl)ccc1O`, for which the growth in assay [1] is 24.9%; in assay [2] it was 7.07% (active); in [3] it was -18.5% (active); in assay [4], -21.1% (active); in [5], -1.32% (active); in assay [6], 18.2%. The growth in assay [7] was 3.19% (active); in [8], -20.6% (active); in assay [9], -3.59% (active); in assay [10], 10.9%; in assay [11], 22.6%; in assay [12], -20.4% (active). Further, the growth was 24.3% in [13]; 6.83% (active) in [14]; 5.49% (active) in assay [15]; -80.7% (active) in assay [16]; -5.58% (active) in [17]; 6.55% (active) in [18]. Also, the growth in assay [19] is 3.09% (active).

Turning to `C[C@@H](C[C@H](CC1CC1)c1ccccc1)c1ccc2ccccc2c1`, the growth in [1] is 106%; in [2], 104%; in assay [3], 96.7%; in [4], 106%; in [5], 117%; in assay [6], 98.5%. For the same molecule, the growth was 96.9% in [7]; 106% in [8]; 102% in assay [9]; 107% in assay [10]; 105% in assay [11]; 85% in assay [12]. Besides, the growth in [13] is 101%; in [14] it was 101%; in [15] it was 98.9%; in assay [16], 99.9%; in [17], 103%; in assay [18], 98.4%. In addition, the growth in assay [19] is 107%.

Consider `Fc1[nH]nc2ccc([C@@H]3Nc4ccc5[nH]ncc5c4[C@H]4C5CCC(C5)[C@@H]34)cc12` (stereo not given in full), for which the growth is 15.1% in [1]; 15.1% in assay [2]; 48.5% in assay [3]; 46.2% in assay [4]; -6.05% (active) in [5]; 57.5% in assay [6]. The growth in [7] was -15.9% (active); in [8], 82.2%; in [9], 21.2%; in [10], 34.5%; in assay [11], 8.7% (active); in [12], -14.8% (active). The growth in assay [13] is 36.6%; in assay [14], 25.8%; in assay [15], 27.8%; in assay [16] it was 25.7%; in assay [17], 27.5%; in [18], 48.3%. For the same molecule, in assay [19], the growth is 54.8%.

Consider `Cn1nc(C(F)(F)F)cc1-c1c[nH]c(OCc2ccc(Cl)cc2)c(-c2ccc(Cl)c(C(F)(F)F)c2)c1=O`, for which the growth in assay [1] is 15.7%; in assay [2], 8.64% (active); in assay [3], -24.2% (active); in assay [4], -29% (active); in [5], -21.9% (active); in assay [6], 8.48% (active). Besides, the growth in [7] is -11.4% (active); in [8], 4.21% (active); in assay [9] it was 1.49% (active); in assay [10], 6.6% (active); in assay [11], 5.99% (active); in assay [12], -6.2% (active). Besides, the growth is 21.1% in [13]; 8.33% (active) in assay [14]; 5% (active) in [15]; -63.9% (active) in [16]; -14.9% (active) in assay [17]; 7.07% (active) in [18]. For the same molecule, the growth in [19] is 10.1%.
